Test [1] is described as follows: Quantitative High-Throughput drug screen in 47 multiple myeloma cell lines against the NCATS MIPE library collection: LP1_DSMZ cell viability assay (AID 1918982). Note: nearly all actives have a fitted effect of over 35% in size. The essentials: (§1)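 qHTS format: cells plated (500/well), pin-dosed with MIPE 4.0 compounds, kept 48 h at 37 °C. Readout was CellTiter-Glo luminescence, median RLU.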
A short description of test [2]: Quantitative High-Throughput drug screen in 47 multiple myeloma cell lines against the NCATS MIPE library collection: UTMC2_PLB cell viability assay (AID 1919868). Note: nearly all actives have a fitted effect of over 55% in size. Conditions: CellTiter-Glo ATP luminescence, 48 h; viability (% of DMSO control): at 45.8 µM (top of the series). The procedure, abridged: as §1
Test [3] in a line: Quantitative High-Throughput drug screen in 47 multiple myeloma cell lines against the NCATS MIPE library collection: PE2_PLB cell viability assay (AID 1919869). Note: nearly all actives have a fitted effect of over 35% in size. The essentials:
as §1

The nature of test [4]: Quantitative High-Throughput drug screen in 47 multiple myeloma cell lines against the NCATS MIPE library collection: KMS11_JCRBsus cell viability assay (AID 1919873). Note: nearly all actives have a fitted effect of over 50% in size. The procedure, abridged:
as §1

A short description of test [5]: Quantitative High-Throughput drug screen in 47 multiple myeloma cell lines against the NCATS MIPE library collection: KMS28PE_JCRB cell viability assay (AID 1918983). Note: nearly all actives have a fitted effect of over 35% in size. The essentials:
as §1

Test [6] in a line: Quantitative High-Throughput drug screen in 47 multiple myeloma cell lines against the NCATS MIPE library collection: L363_DSMZ cell viability assay (AID 1918984). Note: nearly all actives have a fitted effect of over 40% in size. Conditions: L363 myeloma viability, CellTiter-Glo ATP luminescence, 48 h; viability (% of control): at 45.8 µM (top of the series). The essentials:
as §1

Test [7] in a line: Quantitative High-Throughput drug screen in 47 multiple myeloma cell lines against the NCATS MIPE library collection: OCIMY5_PLB cell viability assay (AID 1918988). Note: nearly all actives have a fitted effect of over 65% in size. The procedure, abridged: as §1
Test [8] is described as follows: Quantitative High-Throughput drug screen in 47 multiple myeloma cell lines against the NCATS MIPE library collection: OPM1_PLB cell viability assay (AID 1918989). Note: nearly all actives have a fitted effect of over 40% in size. The procedure, abridged:
as §1

A short description of test [9]: Quantitative High-Throughput drug screen in 47 multiple myeloma cell lines against the NCATS MIPE library collection: SKMM1_PLB cell viability assay (AID 1919863). Note: nearly all actives have a fitted effect of over 35% in size. The settings on record: SKMM1 myeloma viability, CellTiter-Glo ATP, 48 h; viability: hits give low values. The procedure, abridged: as §1
The nature of test [10]: Quantitative High-Throughput drug screen in 47 multiple myeloma cell lines against the NCATS MIPE library collection: U266_ATCC cell viability assay (AID 1919864). Note: nearly all actives have a fitted effect of over 35% in size. The procedure, abridged:
as §1

The nature of test [11]: Quantitative High-Throughput drug screen in 47 multiple myeloma cell lines against the NCATS MIPE library collection: XG6_PLB cell viability assay (AID 1919865). Note: nearly all actives have a fitted effect of over 40% in size. The procedure, abridged:
as §1

A short description of test [12]: Quantitative High-Throughput drug screen in 47 multiple myeloma cell lines against the NCATS MIPE library collection: XG1_PLB cell viability assay (AID 1919866). Note: nearly all actives have a fitted effect of over 35% in size. The procedure, abridged:
as §1

A short description of test [13]: Quantitative High-Throughput drug screen in 47 multiple myeloma cell lines against the NCATS MIPE library collection: PCM6_Riken cell viability assay (AID 1919870). Note: nearly all actives have a fitted effect of over 30% in size. The procedure, abridged:
as §1

The nature of test [14]: Quantitative High-Throughput drug screen in 47 multiple myeloma cell lines against the NCATS MIPE library collection: RPMI8226_ATCC cell viability assay (AID 1919871). Note: nearly all actives have a fitted effect of over 30% in size. The essentials: as §1
The nature of test [15]: Quantitative High-Throughput drug screen in 47 multiple myeloma cell lines against the NCATS MIPE library collection: OPM2_DSMZ cell viability assay (AID 1919872). Note: nearly all actives have a fitted effect of over 30% in size. The procedure, abridged:
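CellTiter-Glo ATP luminescence gave viability after 48 h compound treatment at 37C of 500 multiple myeloma cells per well. Normalisation used DMSO-only wells as 100% and media-only wells as 0% viability; primary qHTS of approved and investigational drugs.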

Test [16] can be described thus: Quantitative High-Throughput drug screen in 47 multiple myeloma cell lines against the NCATS MIPE library collection: KMS28BM_JCRB cell viability assay (AID 1919874). Note: nearly all actives have a fitted effect of over 35% in size. The procedure, abridged: as §1
The nature of test [17]: Quantitative High-Throughput drug screen in 47 multiple myeloma cell lines against the NCATS MIPE library collection: OCIMY7_PLB cell viability assay (AID 1918987). Note: nearly all actives have a fitted effect of over 65% in size. The settings on record: OCI-MY7 myeloma viability, CellTiter-Glo ATP, 48 h; viability (% of DMSO): at 45.8 µM (top of the series). The procedure, abridged: as §1
The nature of test [18]: Quantitative High-Throughput drug screen in 47 multiple myeloma cell lines against the NCATS MIPE library collection: VP6_DJ cell viability assay (AID 1919867). Note: nearly all actives have a fitted effect of over 40% in size. The essentials:
as §1

A short description of test [19]: Quantitative High-Throughput drug screen in 47 multiple myeloma cell lines against the NCATS MIPE library collection: KMS34_JCRB cell viability assay (AID 1918985). Note: nearly all actives have a fitted effect of over 40% in size. The procedure, abridged:
as §1

Results filed as inconclusive are left out. Values without a mark were called inactive. Activity calls are given as the source filed them. Calls come from the whole dose curve; as a rule, active = well fitted cell-killing curve with a large enough effect; inconclusive = small, poorly fitted or top-dose-only effect, or effect the other way; inactive = no such curve, though single readings can be large or run the other way.
Potency is the fitted concentration of half-maximal effect.

As to `Cn1cnc(-c2cc3nccc(Oc4ccc(NC(=S)NC(=O)Cc5ccccc5)cc4F)c3s2)c1`, the Potency in test [1] was 16.6 µM (active); in test [2] it was 0.132 µM (active); in test [3] it was 13.2 µM (active); in test [4], 20.9 µM (active).
As to `COC1CCC(C(=O)c2ccc3nc4c(cc3c2)CCCO4)CC1` (centres undefined), the Potency in test [5] is 23.5 µM (active); in [6] it was 23.5 µM (active); in [7] it was 26.4 µM (active); in [8], 14.8 µM (active); in test [9] it was 26.4 µM (active); in test [10], 18.7 µM (active). In addition, the Potency in test [11] is 16.6 µM (active); in test [12] it was 14.8 µM (active); in test [3], 18.7 µM (active); in [13], 16.6 µM (active); in [14], 20.9 µM (active); in test [15], 23.5 µM (active). For the same compound, the Potency in [4] is 20.9 µM (active).
`CCCCc1ccc(NS(=O)(=O)c2ccc(C)c(C(=O)N3CCN(c4cccc(C)c4C)CC3)c2)cc1`: the Potency was 23.5 µM (active) in [5]; 20.9 µM (active) in test [9]; 13.2 µM (active) in test [10]; 26.4 µM (active) in test [13]; 20.9 µM (active) in [14]; 16.6 µM (active) in test [16]. Also, the Potency entry in [6] was “inactive”.
Turning to `C=CCc1cccc(C=NNC(=O)CN2CCN(Cc3ccccc3)CC2)c1O`, the Potency is 20.9 µM (active) in test [5]; 6.62 µM (active) in test [6]; 14.8 µM (active) in [17]; 7.43 µM (active) in test [7]; 8.33 µM (active) in test [10]; 9.35 µM (active) in test [11]. The Potency in [12] is 10.5 µM (active); in test [18], 7.43 µM (active); in [2] it was 20.9 µM (active); in test [3], 20.9 µM (active); in [13] it was 26.4 µM (active); in test [15], 16.6 µM (active). The Potency is 8.33 µM (active) in test [4] and 7.43 µM (active) in test [16].
Turning to `CC(=O)N1CCN(c2ccc(OCc3nn(C)c(C)c3-c3cccc4c(CCCOc5cc(C)c(Cl)c(C)c5)c(C(=O)O)n(Cc5cccnc5)c34)cc2)CC1`, the Potency in test [5] is 20.9 µM (active); in test [6], 18.7 µM (active); in test [17] it was 0.833 µM (active); in test [7], 20.9 µM (active); in [8], 7.43 µM (active); in test [10], 20.9 µM (active). The Potency is 5.9 µM (active) in [11]; 10.5 µM (active) in [18]; 7.43 µM (active) in [2]; 16.6 µM (active) in [13]; 20.9 µM (active) in test [4]; 9.35 µM (active) in [16]. Besides, the Potency entry in [14] and in [15] was “inactive” in each case.
Take `COc1cc2ncnc(Nc3cc(Br)c(O)c(Br)c3)c2cc1OC`: the Potency was 1.48 µM (active) in test [5]; 6.62 µM (active) in [19]; 0.0042 µM (active) in test [17]; 0.0023 µM (active) in [7]; 2.35 µM (active) in test [8]; 0.0469 µM (active) in test [9]. Further, the Potency was 0.0047 µM (active) in test [11]; 0.0074 µM (active) in test [12]; 0.0148 µM (active) in test [18]; 0.526 µM (active) in [2]; 0.0833 µM (active) in [3]; 0.0332 µM (active) in test [13]. In [14], the Potency was 8.33 µM (active). Also, the Potency entry in test [16] was “inactive”.
Turning to `O=C(CCCN1CCN(c2ccc(F)cc2)CC1)NC1c2ccccc2CSc2ccccc21` (centres undefined), the Potency is 11.8 µM (active) in test [5]; 4.69 µM (active) in [6]; 16.6 µM (active) in test [7]; 10.5 µM (active) in test [8]; 5.9 µM (active) in [9]; 20.9 µM (active) in [10]. Besides, the Potency in [11] is 14.8 µM (active); in [12] it was 11.8 µM (active); in test [18], 7.43 µM (active); in test [3], 13.2 µM (active); in [13] it was 14.8 µM (active); in test [4], 10.5 µM (active). In addition, the Potency in test [16] is 11.8 µM (active).
With `CC(=O)OCC(=O)[C@@]12OC(C)(C)O[C@H]1C[C@H]1[C@@H]3C[C@H](F)C4=CC(=O)C=C[C@]4(C)[C@@]3(F)[C@@H](O)C[C@@]12C`, the Potency result in test [5], in test [6], in [17], in test [8], in test [10] and in test [11] was “inactive” each time. The Potency entry in test [13], in test [15] and in test [16] was “inactive” throughout. The Potency is 0.0083 µM (active) in [14] and 0.0166 µM (active) in [4].
As to `O=C1C(c2c(O)[nH]c3ccccc23)=Nc2ccccc21`, the Potency is 9.35 µM (active) in [5]; 1.32 µM (active) in test [7]; 1.66 µM (active) in test [10]; 0.296 µM (active) in test [11]; 0.418 µM (active) in test [12]; 1.66 µM (active) in test [3]. In addition, the Potency result in test [6], in [2], in test [15], in test [4] and in [16] was “inactive” throughout.
What is called viability is a read-out of living cells in per cent, often relative to untreated cells. For `Cc1cc(-c2ncc(CC(=O)Nc3ccc(-c4cnccn4)cn3)cc2C)ccn1`, the Potency was 16.6 µM (active) in test [5]; 14.8 µM (active) in test [6]; 11.8 µM (active) in [7]; 8.33 µM (active) in [8]; 20.9 µM (active) in [10]; 14.8 µM (active) in [11]. Besides, the Potency in test [12] was 16.6 µM (active); in [18], 18.7 µM (active); in [3], 18.7 µM (active); in [4] it was 1.87 µM (active). The viability in test [9] was 117%. In test [16], the Potency result was “inactive”.
On to `Nc1ncnc2c1c(-c1cccc(OCc3ccccc3)c1)cn2C1CC(CN2CCC2)C1` (centres undefined), for which the Potency in test [5] was 3.32 µM (active); in test [6] it was 1.87 µM (active); in [17], 0.296 µM (active); in [7], 4.18 µM (active); in test [8], 16.6 µM (active); in [10] it was 16.6 µM (active). Besides, the Potency in test [11] is 14.8 µM (active); in [12], 23.5 µM (active); in test [18] it was 1.66 µM (active); in [2] it was 0.166 µM (active); in [3], 6.62 µM (active); in test [13] it was 26.4 µM (active). The Potency is 5.26 µM (active) in test [14], 2.96 µM (active) in [4] and 2.96 µM (active) in test [16].
For `CC(O)=C(C#N)C(=O)Nc1ccc(C(F)(F)F)cc1`, the Potency in test [5] was 16.6 µM (active); in test [7] it was 16.6 µM (active); in test [8], 16.6 µM (active); in test [9], 18.7 µM (active); in [10] it was 23.5 µM (active); in test [11], 18.7 µM (active). Besides, the Potency in [12] is 16.6 µM (active); in test [2], 33.2 µM (active); in test [3] it was 8.33 µM (active); in test [13] it was 20.9 µM (active); in test [14], 6.62 µM (active). In addition, the Potency entry in [6] and in test [15] was “inactive” throughout.
As for `O=C(O)c1nc(=O)[nH]c(=O)[nH]1`, the Potency in test [5] and in test [4] was 11.5 µM (active) throughout. Also, the Potency result in test [6], in [17], in test [8], in test [10], in test [13] and in test [15] was “inactive” each time.

(Values after PubChem BioAssay (NCATS).)
